# The source made the active and inactive calls.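 How the source made its calls: active means inhibition above 20% together with a positive visual image hit; inconclusive means visual image hit but inhibition not above 20%; inactive means no visual image hit.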
# Experiment: inhibitors of TNFa-induced NFkB p65 translocation, primary screen, imaging, HUVEC, MLSMR starter and 10KST1 sets (AID 438);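 further: compound added about 3h40 before a 20 min TNFalpha stimulation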;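 on inhibition: signal is the nuclear over cytoplasmic p65 intensity ratio per well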
# Conditions: HUVEC TNFa-induced p65 nuclear translocation; cell count: measured here: nuclei count (cytotoxicity indicator), at 2.08 µM; inhibition: at 2 µM, stronger effect = higher value, 0% TNFa-plus-vehicle, 100% no-TNFa wells
Structure (SMILES),cell count,inhibition
Nc1nonc1N1CCCCC1,437,-8.1% (inactive)
CC1NC2(C(=O)N(Cc3ccccc3)c3ccccc32)C2C(=O)N(c3ccccc3)C(=O)C12 (stereo not given),643,-5.3% (inactive)
CCNC(=O)C1CC(=O)N(Cc2ccc3c(c2)OCO3)C(=Nc2ccc(F)cc2)S1 (stereo not given),705,-0.8% (inactive)
N/C(=N/O)c1nc(N2CCCC2)nc(N(c2ccccc2)c2ccccc2)n1,371,0.4% (inactive)
O=C(CC1Oc2ccc(Cl)cc2NC1=O)NC1CCCCCC1 (stereo not given),615,-4.3% (inactive)
O=C(CSc1n[nH]c(-c2ccco2)n1)Nc1sc2c(c1C(=O)Nc1ccccc1)CCCC2,298,-4.3% (inactive)
Cc1nc2ccc(S(=O)(=O)NCC(=O)N3CCc4ccccc4C3)cc2s1,439,2.7% (inactive)
CN(C1CCCCC1)S(=O)(=O)c1ccc(S(=O)(=O)N2CCN(CCC#N)CC2)cc1,698,0% (inactive)
CCOC(=O)C(NC(=O)Nc1ccccc1)(OCC)C(F)(F)F (stereo not given),517,-2.4% (inactive)
Cc1ccc(NC(=O)CCC(=O)O)cc1F,381,9.4% (inactive)
Cc1cc(C)n(-c2cc(N3CCOCC3)ncn2)n1,690,-9.8% (inactive)
CC1CCCC(C)N1C(=O)COC(=O)c1ccc[nH]c1=O (stereo not given),476,0% (inactive)
COc1ccc(N(CC(=O)Nc2cc(C)ccc2C)S(=O)(=O)c2c(C)nn(C)c2C)cc1,499,-2.3% (inactive)
Cc1ccc(-c2cc3nc4c(c(=O)n3[nH]2)CCCC4)cc1,663,-11% (inactive)
CCSc1oc(-c2cccs2)nc1S(=O)(=O)c1ccccc1,690,-6.7% (inactive)
CNC(=O)c1nnn(Cc2ccccc2)c1NC(C)=O,539,-14.7% (inactive)
O=C(CSc1nnc2ccccn12)NCCN1C(=O)CSC1=O,701,-2.8% (inactive)
CC(=O)Nc1cccc(NC(=O)c2ccco2)c1,286,2.5% (inactive)
O=C(CSc1nc2ccsc2c(=O)n1NC(=O)c1ccccc1)Nc1nccs1,414,3.2% (inactive)
O=S(=O)(c1ccccc1)N1CCN(S(=O)(=O)c2ccccc2)C1,281,5.1% (inactive)

Structure (SMILES),cell count,inhibition
CN(C)S(=O)(=O)c1cccc(C(=O)Nc2cccnc2)c1,294,10.1% (inactive)
COc1ccc(Cn2nnnc2CN2CCOCC2)cc1,476,2.5% (inactive)
Cc1cc(NS(=O)(=O)c2ccccc2)no1,662,-5.5% (inactive)
O=C(/C=N/O)NCc1ccncc1,420,1.2% (inactive)
Cc1cc(C(=O)NCc2ccc(S(N)(=O)=O)cc2)cs1,321,4.7% (inactive)
CCn1cc(C(=O)N2CCOCC2)c(=O)c2cc(S(=O)(=O)N(C)C3CCCCC3)ccc21,518,7.1% (inactive)
CCc1nnc(NC(=O)NCN2C(=O)C3C4C=CC(C4)C3C2=O)s1 (stereo not given),303,4.3% (inactive)
CC(=O)c1cc(Cl)ccc1OC(=O)c1ccco1,475,0.5% (inactive)
CCOC(=O)CSc1nc2sc(C)c(C)c2c(=O)n1C,259,12.5% (inactive)
O=C(c1ccco1)N1CCN(CCCCN2C(=O)c3ccccc3C2=O)CC1,265,26.7% (inactive)
CS(=O)(=O)N(CC(=O)NCc1ccncc1)Cc1ccc(Cl)cc1,614,8.7% (inactive)
CC1CCc2c(sc(N)c2C(N)=O)C1 (stereo not given),722,-4.4% (inactive)
Cc1cc2ccccn2c1C(=O)c1ccncc1,602,-0.6% (inactive)
Cc1nnc(SCC(=O)NCCN2C(=O)CSC2=O)s1,413,2.2% (inactive)
CCOC(=O)c1cccc(NC(=O)CNS(=O)(=O)c2cccs2)c1,445,6.8% (inactive)
COc1ccc(NC(=O)CS(=O)CC(=O)Nc2cc(Cl)ccc2OC)cc1 (stereo not given),485,10.5% (inactive)
O=C(NCCc1c[nH]c2ccccc12)c1cnc2n(c1=O)CCS2,532,6.3% (inactive)
COc1ccc2c(c1)cc(C(=O)O)n2C,773,4.2% (inactive)
COc1cc2c(cc1OC)CN(CC(=O)Nc1cccc(C)c1)CC2,384,3.5% (inactive)
COc1ccc(-n2c(=O)[nH]cc(C(=O)Nc3ccc(NC(C)=O)cc3)c2=O)cc1,233,7% (inactive)
